# Assay results published in publication PMC7862700, “An all-to-all approach to the identification of sequence-specific readers for epigenetic DNA modifications on cytosine”.
# Assays:
# Experiment in all cases: DAPPL (digital affinity profiling via proximity ligation, sequencing); 10 mM Tris-HCl pH 7.5, 50 mM NaCl, 1 mM DTT, 4% glycerol, room temperature, 30 min; GST-TFs on glutathione beads, 16-mer random dsDNA library, 0.1% formaldehyde crosslink after washing; high values mean tight binding
# [1] = target: T1, FEV (Homo sapiens, UniProt Q99581 1-238); conditions: protein: recombinant; tags: N-terminal GST; dsDNA, one strand shown
# T1 sequence: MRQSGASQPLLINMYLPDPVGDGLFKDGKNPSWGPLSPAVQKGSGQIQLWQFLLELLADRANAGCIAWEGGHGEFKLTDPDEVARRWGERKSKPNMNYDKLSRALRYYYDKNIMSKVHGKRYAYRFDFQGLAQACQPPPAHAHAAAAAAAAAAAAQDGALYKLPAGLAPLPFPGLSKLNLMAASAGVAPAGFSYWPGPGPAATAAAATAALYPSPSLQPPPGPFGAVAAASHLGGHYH
# Outline: (§1)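 A tag-only sample was pooled with DNA-barcoded human transcription factors that had been expressed in yeast as GST fusions and captured on glutathione beads. The pools were incubated for 30 min at room temperature with 200 nmole of a random double-stranded 16-mer DNA library in Tris/NaCl/DTT/glycerol buffer, then washed, crosslinked with 0.1% formaldehyde, proximity-ligated (BsaI/T4 ligase, 1 h, 37 °C), PCR-amplified and sequenced on an Illumina NextSeq500. Binding signal is each hexamer's read frequency for a factor divided by its frequency for the tag-only sample.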
# [2] = target: ETV5 (Homo sapiens, UniProt P41161 1-510); conditions: protein: recombinant; tags: N-terminal GST; dsDNA, one strand shown
# Outline: as §1
# [3] = target: HSF1 (Homo sapiens, UniProt Q00613 1-529); conditions: protein: recombinant; tags: N-terminal GST; chain copies: 3; dsDNA, one strand shown
# Outline: as §1
# [4] = target: T2, SPIC (Homo sapiens, UniProt Q8N5J4 1-248); conditions: protein: recombinant; tags: N-terminal GST; dsDNA, one strand shown
# T2 sequence: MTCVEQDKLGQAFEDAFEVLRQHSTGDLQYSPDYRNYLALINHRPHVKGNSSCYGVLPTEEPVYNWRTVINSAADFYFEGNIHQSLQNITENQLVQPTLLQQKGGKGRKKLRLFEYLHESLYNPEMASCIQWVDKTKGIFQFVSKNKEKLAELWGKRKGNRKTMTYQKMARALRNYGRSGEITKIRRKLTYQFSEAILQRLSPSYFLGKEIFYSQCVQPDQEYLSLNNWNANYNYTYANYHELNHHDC
# Outline: as §1
# [5] = target: ELF4 (Homo sapiens, UniProt Q99607 1-663); conditions: protein: recombinant; tags: N-terminal GST; dsDNA, one strand shown
# Outline: as §1
# [6] = target: T3, ELK4 (Homo sapiens, UniProt P28324-2 1-405); conditions: protein: recombinant; tags: N-terminal GST; dsDNA, one strand shown
# T3 sequence: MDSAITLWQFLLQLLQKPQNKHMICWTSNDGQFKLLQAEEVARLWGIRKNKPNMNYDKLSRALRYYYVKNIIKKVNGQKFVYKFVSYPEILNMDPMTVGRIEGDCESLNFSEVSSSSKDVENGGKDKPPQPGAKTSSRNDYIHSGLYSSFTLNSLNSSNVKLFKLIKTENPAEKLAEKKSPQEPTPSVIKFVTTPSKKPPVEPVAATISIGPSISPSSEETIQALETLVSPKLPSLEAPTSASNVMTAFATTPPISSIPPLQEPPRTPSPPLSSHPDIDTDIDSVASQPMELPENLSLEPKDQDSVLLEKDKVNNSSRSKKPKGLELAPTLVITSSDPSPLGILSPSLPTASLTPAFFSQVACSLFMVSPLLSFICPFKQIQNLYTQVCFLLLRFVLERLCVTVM
# Outline: as §1
# [7] = target: T4, ETV2 (Homo sapiens, UniProt O00321 1-342); conditions: protein: recombinant; tags: N-terminal GST; dsDNA, one strand shown
# T4 sequence: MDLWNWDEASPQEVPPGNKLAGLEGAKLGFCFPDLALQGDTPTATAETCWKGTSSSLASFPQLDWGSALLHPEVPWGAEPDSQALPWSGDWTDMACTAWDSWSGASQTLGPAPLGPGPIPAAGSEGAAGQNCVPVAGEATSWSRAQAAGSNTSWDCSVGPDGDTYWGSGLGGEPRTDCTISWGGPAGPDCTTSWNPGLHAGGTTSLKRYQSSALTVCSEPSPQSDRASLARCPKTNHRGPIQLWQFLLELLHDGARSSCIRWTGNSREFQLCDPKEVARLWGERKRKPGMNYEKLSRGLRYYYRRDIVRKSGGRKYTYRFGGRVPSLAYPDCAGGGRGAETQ
# Outline: as §1
# [8] = target: T5, ELF3 (Homo sapiens, UniProt P78545 1-371); conditions: protein: recombinant; tags: N-terminal GST; dsDNA, one strand shown
# T5 sequence: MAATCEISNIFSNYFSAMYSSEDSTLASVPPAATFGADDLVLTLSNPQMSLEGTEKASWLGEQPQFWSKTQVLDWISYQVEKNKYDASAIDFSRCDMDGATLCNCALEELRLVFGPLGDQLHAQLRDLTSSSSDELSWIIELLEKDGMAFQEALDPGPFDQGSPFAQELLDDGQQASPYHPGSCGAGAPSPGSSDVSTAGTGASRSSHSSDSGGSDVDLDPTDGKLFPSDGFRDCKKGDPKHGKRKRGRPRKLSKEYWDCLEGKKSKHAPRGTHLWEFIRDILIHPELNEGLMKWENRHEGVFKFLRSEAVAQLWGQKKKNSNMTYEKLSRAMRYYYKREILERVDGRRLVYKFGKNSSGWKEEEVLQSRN
# Outline: as §1
# [9] = target: CRX (Homo sapiens, UniProt O43186 1-299); conditions: protein: recombinant; tags: N-terminal GST; dsDNA, one strand shown
# Outline: as §1
# [10] = target: ETV1 (Homo sapiens, UniProt P50549 1-477); conditions: protein: recombinant; tags: N-terminal GST; dsDNA, one strand shown
# Outline: as §1
# [11] = target: T6, ERF (Homo sapiens, UniProt P50548 1-548); conditions: protein: recombinant; tags: N-terminal GST; dsDNA, one strand shown
# T6 sequence: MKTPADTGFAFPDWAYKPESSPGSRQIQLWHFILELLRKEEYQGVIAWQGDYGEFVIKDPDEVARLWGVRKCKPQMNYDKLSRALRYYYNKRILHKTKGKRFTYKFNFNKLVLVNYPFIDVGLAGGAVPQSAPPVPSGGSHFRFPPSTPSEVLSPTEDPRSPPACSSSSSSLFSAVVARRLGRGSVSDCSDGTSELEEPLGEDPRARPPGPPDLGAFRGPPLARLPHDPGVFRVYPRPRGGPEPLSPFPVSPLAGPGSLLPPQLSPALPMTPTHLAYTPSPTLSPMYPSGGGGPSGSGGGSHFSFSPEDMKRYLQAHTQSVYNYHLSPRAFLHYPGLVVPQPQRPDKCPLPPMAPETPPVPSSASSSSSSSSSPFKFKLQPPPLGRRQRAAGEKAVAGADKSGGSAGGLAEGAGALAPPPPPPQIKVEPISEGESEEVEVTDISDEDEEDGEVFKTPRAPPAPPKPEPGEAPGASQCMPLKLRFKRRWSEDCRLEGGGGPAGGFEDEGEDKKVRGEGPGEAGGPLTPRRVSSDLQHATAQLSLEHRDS
# Outline: as §1
# [12] = target: T7, ETV3L (Homo sapiens, UniProt Q6ZN32 1-361); conditions: protein: recombinant; tags: N-terminal GST; dsDNA, one strand shown
# T7 sequence: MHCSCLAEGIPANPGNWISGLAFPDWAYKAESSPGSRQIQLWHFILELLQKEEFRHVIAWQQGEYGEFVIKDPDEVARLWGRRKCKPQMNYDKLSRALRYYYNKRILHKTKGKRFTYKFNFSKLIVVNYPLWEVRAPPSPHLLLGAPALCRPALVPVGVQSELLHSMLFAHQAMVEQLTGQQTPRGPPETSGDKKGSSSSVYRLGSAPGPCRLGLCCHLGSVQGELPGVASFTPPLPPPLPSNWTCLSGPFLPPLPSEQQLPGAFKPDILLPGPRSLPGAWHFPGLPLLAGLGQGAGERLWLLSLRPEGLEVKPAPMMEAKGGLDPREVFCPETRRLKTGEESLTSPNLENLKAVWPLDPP
# Outline: as §1
# [13] = target: T8, ETS2 (Homo sapiens, UniProt P15036 1-469); conditions: protein: recombinant; tags: N-terminal GST; dsDNA, one strand shown
# T8 sequence: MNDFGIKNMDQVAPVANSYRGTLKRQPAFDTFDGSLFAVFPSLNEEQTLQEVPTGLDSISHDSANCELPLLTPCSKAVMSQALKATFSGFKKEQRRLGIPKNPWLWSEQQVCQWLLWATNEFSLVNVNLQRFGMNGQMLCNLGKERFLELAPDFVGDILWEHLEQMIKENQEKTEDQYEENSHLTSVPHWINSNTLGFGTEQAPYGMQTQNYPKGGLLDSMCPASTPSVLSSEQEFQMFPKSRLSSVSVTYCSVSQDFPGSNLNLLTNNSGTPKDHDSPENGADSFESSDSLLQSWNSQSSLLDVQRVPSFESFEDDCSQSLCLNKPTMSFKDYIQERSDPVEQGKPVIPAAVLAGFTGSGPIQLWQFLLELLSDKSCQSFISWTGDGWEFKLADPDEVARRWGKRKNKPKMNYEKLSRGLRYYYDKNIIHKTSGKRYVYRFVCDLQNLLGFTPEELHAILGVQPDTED
# Outline: as §1
# [14] = target: T9, SPDEF (Homo sapiens, UniProt O95238 1-335); conditions: protein: recombinant; tags: N-terminal GST; dsDNA, one strand shown
# T9 sequence: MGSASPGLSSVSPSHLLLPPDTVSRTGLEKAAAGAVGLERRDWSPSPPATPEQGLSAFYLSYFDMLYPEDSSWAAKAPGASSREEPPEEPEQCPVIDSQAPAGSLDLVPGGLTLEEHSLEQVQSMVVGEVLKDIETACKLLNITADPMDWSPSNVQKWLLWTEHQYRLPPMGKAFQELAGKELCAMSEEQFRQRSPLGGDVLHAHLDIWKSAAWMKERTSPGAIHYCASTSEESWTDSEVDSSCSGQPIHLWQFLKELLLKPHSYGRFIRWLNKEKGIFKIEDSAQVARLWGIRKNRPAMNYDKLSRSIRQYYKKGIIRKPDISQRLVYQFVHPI
# Outline: as §1
# [15] = target: T10, ETV7 (Homo sapiens, UniProt Q9Y603 1-341); conditions: protein: recombinant; tags: N-terminal GST; dsDNA, one strand shown
# T10 sequence: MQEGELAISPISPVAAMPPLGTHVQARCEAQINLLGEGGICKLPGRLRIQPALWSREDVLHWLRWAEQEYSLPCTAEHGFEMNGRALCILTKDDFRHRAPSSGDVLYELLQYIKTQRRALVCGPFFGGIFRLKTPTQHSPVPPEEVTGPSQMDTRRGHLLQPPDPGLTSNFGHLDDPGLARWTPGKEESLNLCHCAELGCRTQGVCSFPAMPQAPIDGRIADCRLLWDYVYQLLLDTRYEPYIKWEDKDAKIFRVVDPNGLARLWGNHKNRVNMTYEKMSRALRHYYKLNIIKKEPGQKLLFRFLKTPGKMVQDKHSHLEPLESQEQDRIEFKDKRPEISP
# Outline: as §1
# [16] = target: T11, ELF5 (Homo sapiens, UniProt Q9UKW6-2 1-255); conditions: protein: recombinant; tags: N-terminal GST; dsDNA, one strand shown
# T11 sequence: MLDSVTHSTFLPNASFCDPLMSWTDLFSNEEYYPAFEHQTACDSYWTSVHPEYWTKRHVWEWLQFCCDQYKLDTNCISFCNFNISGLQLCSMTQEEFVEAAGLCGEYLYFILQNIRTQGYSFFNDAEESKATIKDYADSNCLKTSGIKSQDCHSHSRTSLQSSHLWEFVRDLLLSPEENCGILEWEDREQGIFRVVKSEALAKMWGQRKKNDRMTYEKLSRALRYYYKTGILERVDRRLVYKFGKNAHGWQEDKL
# Outline: as §1
# [17] = target: T12, ETV3 (Homo sapiens, UniProt P41162-2 1-143); conditions: protein: recombinant; tags: N-terminal GST; dsDNA, one strand shown
# T12 sequence: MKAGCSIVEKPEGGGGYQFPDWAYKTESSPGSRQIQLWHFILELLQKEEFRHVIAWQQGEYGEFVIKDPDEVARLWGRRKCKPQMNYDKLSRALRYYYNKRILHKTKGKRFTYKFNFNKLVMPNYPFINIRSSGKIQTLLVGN
# Outline: as §1
# [18] = target: ETV6 (Homo sapiens, UniProt P41212 1-452); conditions: protein: recombinant; tags: N-terminal GST; dsDNA, one strand shown
# Outline: as §1
# ETV5, sequence (P41161 whole entry): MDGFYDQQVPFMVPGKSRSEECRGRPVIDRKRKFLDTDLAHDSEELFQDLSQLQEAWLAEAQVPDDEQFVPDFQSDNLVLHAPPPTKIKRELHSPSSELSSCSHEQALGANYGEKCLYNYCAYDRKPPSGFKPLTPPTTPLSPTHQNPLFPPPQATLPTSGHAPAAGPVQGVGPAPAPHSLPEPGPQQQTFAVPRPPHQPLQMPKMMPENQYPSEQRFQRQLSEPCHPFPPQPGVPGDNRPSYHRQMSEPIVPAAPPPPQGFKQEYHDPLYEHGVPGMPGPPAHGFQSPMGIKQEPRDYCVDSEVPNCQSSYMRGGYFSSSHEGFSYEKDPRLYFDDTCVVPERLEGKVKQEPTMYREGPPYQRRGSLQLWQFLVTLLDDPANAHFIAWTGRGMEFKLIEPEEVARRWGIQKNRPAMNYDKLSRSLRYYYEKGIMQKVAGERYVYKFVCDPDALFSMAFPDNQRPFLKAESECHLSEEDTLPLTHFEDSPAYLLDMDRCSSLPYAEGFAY
# ETV6, sequence (P41212 whole entry): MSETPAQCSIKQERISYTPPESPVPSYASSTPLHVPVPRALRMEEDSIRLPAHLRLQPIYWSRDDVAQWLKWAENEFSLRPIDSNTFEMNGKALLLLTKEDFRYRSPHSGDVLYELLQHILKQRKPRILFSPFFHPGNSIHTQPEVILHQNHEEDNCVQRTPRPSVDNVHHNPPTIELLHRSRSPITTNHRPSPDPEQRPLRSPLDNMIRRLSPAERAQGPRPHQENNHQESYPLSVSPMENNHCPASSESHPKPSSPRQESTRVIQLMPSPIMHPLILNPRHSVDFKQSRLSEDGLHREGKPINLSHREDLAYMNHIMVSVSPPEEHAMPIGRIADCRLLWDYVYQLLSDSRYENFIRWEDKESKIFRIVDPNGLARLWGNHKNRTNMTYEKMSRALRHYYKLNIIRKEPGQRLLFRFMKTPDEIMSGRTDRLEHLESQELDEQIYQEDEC
# HSF1, sequence (Q00613 whole entry): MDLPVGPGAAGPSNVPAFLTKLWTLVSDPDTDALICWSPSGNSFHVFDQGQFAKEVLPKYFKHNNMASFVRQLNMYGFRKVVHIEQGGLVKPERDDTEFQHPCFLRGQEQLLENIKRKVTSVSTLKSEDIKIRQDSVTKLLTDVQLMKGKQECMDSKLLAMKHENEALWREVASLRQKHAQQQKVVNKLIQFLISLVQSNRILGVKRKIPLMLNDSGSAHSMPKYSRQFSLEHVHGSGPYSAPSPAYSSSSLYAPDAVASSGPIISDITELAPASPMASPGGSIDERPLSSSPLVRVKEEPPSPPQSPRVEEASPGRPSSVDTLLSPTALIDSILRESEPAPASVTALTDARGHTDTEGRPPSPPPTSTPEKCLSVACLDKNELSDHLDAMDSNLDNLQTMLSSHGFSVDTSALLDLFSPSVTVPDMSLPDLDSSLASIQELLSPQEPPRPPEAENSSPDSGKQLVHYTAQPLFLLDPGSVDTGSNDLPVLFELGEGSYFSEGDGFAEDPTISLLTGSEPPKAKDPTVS
# ETV1, sequence (P50549 whole entry): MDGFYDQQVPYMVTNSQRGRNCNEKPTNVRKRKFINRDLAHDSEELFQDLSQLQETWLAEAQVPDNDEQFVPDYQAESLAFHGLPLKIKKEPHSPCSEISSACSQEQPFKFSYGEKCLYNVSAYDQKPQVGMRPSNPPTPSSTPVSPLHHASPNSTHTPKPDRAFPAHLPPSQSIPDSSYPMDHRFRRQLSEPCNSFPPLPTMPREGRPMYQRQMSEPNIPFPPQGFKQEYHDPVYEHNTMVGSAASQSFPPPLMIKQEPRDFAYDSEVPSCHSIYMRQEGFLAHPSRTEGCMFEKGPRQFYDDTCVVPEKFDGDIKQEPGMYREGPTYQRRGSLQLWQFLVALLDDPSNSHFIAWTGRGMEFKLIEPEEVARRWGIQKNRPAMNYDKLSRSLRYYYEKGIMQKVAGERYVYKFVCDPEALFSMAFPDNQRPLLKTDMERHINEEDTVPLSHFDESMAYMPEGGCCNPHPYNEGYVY
# CRX, sequence (O43186 whole entry): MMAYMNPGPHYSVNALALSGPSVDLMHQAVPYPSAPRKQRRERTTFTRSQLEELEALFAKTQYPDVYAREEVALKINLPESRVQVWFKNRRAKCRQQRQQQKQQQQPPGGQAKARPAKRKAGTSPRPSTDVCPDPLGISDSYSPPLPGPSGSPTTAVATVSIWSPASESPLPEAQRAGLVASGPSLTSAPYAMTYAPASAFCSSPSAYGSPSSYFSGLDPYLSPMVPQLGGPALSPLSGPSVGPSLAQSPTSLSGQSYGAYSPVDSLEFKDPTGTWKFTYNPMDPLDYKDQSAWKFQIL
# ELF4, sequence (Q99607 whole entry): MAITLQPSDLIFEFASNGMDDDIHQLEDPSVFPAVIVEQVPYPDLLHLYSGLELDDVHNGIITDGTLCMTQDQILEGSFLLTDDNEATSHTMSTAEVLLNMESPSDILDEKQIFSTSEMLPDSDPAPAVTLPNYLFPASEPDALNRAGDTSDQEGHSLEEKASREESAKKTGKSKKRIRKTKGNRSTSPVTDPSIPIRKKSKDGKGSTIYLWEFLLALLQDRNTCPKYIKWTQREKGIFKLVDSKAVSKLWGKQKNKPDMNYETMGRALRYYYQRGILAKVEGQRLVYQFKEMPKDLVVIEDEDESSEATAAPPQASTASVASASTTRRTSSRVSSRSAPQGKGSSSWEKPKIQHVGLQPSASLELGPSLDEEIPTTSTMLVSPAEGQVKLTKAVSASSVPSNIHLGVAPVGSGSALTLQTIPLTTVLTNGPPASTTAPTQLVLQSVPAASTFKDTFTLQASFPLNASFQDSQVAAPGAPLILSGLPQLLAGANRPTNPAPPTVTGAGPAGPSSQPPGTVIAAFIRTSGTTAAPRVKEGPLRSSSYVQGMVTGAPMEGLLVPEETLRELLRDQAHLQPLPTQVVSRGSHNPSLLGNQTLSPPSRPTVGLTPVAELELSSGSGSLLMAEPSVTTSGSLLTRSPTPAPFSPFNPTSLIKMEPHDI
sequence,measurement,setting,value
CTTGCA,binding signal,[1],"1.3 fold enrichment (6-mer frequency, TF over GST control)"
same,binding signal,[2],"1.31 fold enrichment (6-mer frequency, TF over GST control)"
same,binding signal,[3],"1.12 fold enrichment (6-mer frequency, TF over GST control)"
same,binding signal,[4],"1.28 fold enrichment (6-mer frequency, TF over GST control)"
same,binding signal,[5],"1.41 fold enrichment (6-mer frequency, TF over GST control)"
same,binding signal,[6],"1.4 fold enrichment (6-mer frequency, TF over GST control)"
same,binding signal,[7],"1.45 fold enrichment (6-mer frequency, TF over GST control)"
same,binding signal,[8],"1.3 fold enrichment (6-mer frequency, TF over GST control)"
same,binding signal,[9],"1.15 fold enrichment (6-mer frequency, TF over GST control)"
same,binding signal,[10],"1.41 fold enrichment (6-mer frequency, TF over GST control)"
same,binding signal,[11],"1.39 fold enrichment (6-mer frequency, TF over GST control)"
same,binding signal,[12],"1.53 fold enrichment (6-mer frequency, TF over GST control)"
same,binding signal,[13],"1.33 fold enrichment (6-mer frequency, TF over GST control)"
same,binding signal,[14],"1.49 fold enrichment (6-mer frequency, TF over GST control)"
same,binding signal,[15],"1.28 fold enrichment (6-mer frequency, TF over GST control)"
same,binding signal,[16],"1.36 fold enrichment (6-mer frequency, TF over GST control)"
same,binding signal,[17],"1.45 fold enrichment (6-mer frequency, TF over GST control)"
same,binding signal,[18],"1.3 fold enrichment (6-mer frequency, TF over GST control)"
